Screening results (PubChem BioAssay)
Compounds with a hit are over-represented: about 0.86% of the library has one in this group of screens.
FEN1 inh-1 – qHTS Assay for the Inhibitors of Human Flap endonuclease 1 (FEN1). Potency, µM (doses to about 114 µM), inactives show at the top dose activity change, negative = inhibition, usual class: inhibitors. P39748. 390,000 tested, 0.35% active. Recombinant FEN1 flap cleavage, fluorescence, 15 min; note: % is set by controls: 0 for no effect and ±100 for the full control effect; nearly all actives have a fitted effect of over 65% in size
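Compounds are tested as a concentration series against 10 nM FEN1; after a 15 min room-temperature preincubation, 50 nM substrate starts cleavage, with plate reads at 0 and 15 min. Normalized responses are fitted by a Hill equation.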
APE1 inh – qHTS Assay for Inhibitors of the Human Apurinic/apyrimidinic Endonuclease 1 (APE1); AID 2517, 2012; 350,000 tested, 0.35% active; recombinant APE1, TAMRA/BHQ-2 abasic DNA cleavage fluorescence; Potency, µM (top dose mostly 65.8 µM), for inactives: top-dose activity change, negative = inhibition, hits mostly inhibitors;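 note: plate controls were vehicle for no effect and reference inhibitor for full effect; nearly all actives have a fitted effect of over 55% in size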
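Compound pre-exposure to 0.75 nM APE1, 15 min at ambient temperature. Reaction initiated with 50 nM TAMRA/BHQ-2 THF substrate, read immediately in kinetic mode, 525 nm excitation, 598 nm emission.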
PGK inhibitor – qHTS Assay to Find Inhibitors of Phosphoglycerate Kinase; Phosphoglycerate kinase, glycosomal (Trypanosoma brucei brucei), P07378; PGK/GAPDH coupled, Kinase-Glo luminescence, 60 min; Potency, µM (highest dose often 57.5 µM), for inactives: at the highest dose activity change, negative = inhibition, hits mostly inhibitors; 380,000 tested, 0.043% active; AID 602233, 2012; note: % is set by controls: 0 for no effect and ±100 for the full control effect; nearly all actives have a fitted effect of over 60% in size
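Recombinant glycosomal PGK reaction used 1,3-bisphosphoglycerate generated in-well by GAPDH (100nM final) in 100mM TEA pH 7.6, 5mM MgCl2, 0.01% Tween-20. After 60 minutes at room temperature, ATP was read by Kinase-Glo Plus luminescence end-point.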
BLM inh – qHTS Assay for Inhibitors of Bloom's syndrome helicase (BLM) | RecQ-like DNA helicase BLM (Homo sapiens), P54132 | recombinant BLM DNA unwinding, fluorescence dequenching | Potency, µM (titrated, usually from 56.1 µM), for inactives: at the highest dose activity change, negative = inhibition, most hits filed as inhibitors | 350,000 tested, 0.2% active;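 note: plate controls were vehicle for no effect and no enzyme for full effect; nearly all actives have a fitted effect of over 35% in size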
GLS inh – qHTS for Inhibitors of Glutaminase (GLS) | GLS enzymatic activity, qHTS titration | 410,000 tested, 0.21% active | AID 624170, 2012 | Potency, µM (doses to about 45.5 µM), without a hit: top-dose activity change, negative = inhibition, hits mostly inhibitors; note: % is set by controls: 0 for no effect and ±100 for the full control effect
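hKGA in 45 mM KH2PO4 (pH 8.2), 0.02% Tween-20 with compound, then 1mM L-Glutamine (stock as added) plus glutamate oxidase/HRP/Amplex red coupling mix. Fluorescence read initially and after 30 min at RT; signal change reflects glutamate formation.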
RECQ1 inh – qHTS Assay for Inhibitors of RecQ-Like Dna Helicase 1 (RECQ1); RECQ1 DNA unwinding, red fluorescence kinetic read; Potency, µM (top dose mostly 57.3 µM), for the others: at the top dose activity, negative = inhibition, hits mostly inhibitors; 240,000 tested, 0.54% active; AID 2549, 2010;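 note: plate controls were vehicle for no effect and no enzyme for full effect; nearly all actives have a fitted effect of over 30% in size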
Target sequence (P46063 whole entry, looked up): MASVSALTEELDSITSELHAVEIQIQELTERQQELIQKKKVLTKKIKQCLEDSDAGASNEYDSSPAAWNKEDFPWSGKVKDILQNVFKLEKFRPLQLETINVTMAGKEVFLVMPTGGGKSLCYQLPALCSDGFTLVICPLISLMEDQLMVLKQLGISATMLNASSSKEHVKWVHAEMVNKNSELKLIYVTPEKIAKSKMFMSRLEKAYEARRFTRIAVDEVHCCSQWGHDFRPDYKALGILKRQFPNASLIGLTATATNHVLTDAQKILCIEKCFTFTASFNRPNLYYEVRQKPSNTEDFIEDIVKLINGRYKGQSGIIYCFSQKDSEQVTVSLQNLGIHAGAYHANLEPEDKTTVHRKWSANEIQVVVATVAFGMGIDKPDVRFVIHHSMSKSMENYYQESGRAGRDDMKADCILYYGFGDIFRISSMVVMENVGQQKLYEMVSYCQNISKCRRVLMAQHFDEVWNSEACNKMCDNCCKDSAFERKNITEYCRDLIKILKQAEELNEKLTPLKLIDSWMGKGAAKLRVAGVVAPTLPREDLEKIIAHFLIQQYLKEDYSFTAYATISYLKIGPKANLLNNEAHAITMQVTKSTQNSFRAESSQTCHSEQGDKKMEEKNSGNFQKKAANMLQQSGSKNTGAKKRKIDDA
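50 nM RECQ1T1 preincubated 15 min with compound in Tris pH 8.0 buffer with MgCl2, DTT, Tween-20 and 2.5 ug/ml poly(dI-dC); started with 200 nM TAMRA/BHQ-2 forked duplex and 2 mM ATP. Unwinding read as fluorescence (525/598 nm), two reads 2 h apart.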
FEN1 inh-2 – qHTS Assay for the Inhibitors of FEN1: Confirmatory Assay for Cherry-picked Compounds | shares compounds with FEN1 inh-1 | FEN1 flap cleavage, TAMRA/BHQ2 fluorogenic DNA substrate | Potency, µM, actives largely listed as inhibitors | 880 tested, 79% active | AID 720498, 2013; note: nearly all actives have a fitted effect of over 60% in size
Active calls of the source: *; i = inactive; ? = inconclusive; / = not tested or not shown; [ ] = remark or other dose. Calls come from the whole dose curve; as a rule, active = well fitted curve in the direction sought with a large enough effect; inconclusive = small, poorly fitted or top-dose-only effect, or another doubt; inactive = no such curve, though single readings can be large; an effect the other way counts as inactive or inconclusive. Potency is the fitted concentration of half-maximal effect.

SMILES	FEN1 inh-1	APE1 inh	PGK inhibitor	BLM inh	GLS inh	RECQ1 inh	FEN1 inh-2
CCCCCC1Nc2cc(C(F)(F)F)c(S(N)(=O)=O)cc2S(=O)(=O)N1 (stereo unspecified)	/	/	/	/	1%	/	/
COc1ccc(S(=O)(=O)N2CCOCC2)cc1NC(=O)COC(=O)c1ccc([N+](=O)[O-])s1	-20%	?	-5%	/	5%	/	6.7*
COc1ccc(/C=N/Nc2cc(C)nc3ccc(Br)cc23)cc1	?	-44%	2%	-8%	0%	/	?
COC(=O)c1ccccc1-c1c2ccc(=N)cc-2oc2cc(N)ccc12	28µM*	27µM*	-11%	/	0%	/	67*
COc1cc(/C=C2\SC(=O)N(CC(=O)Nc3ccc(C)cc3)C2=O)cc(Cl)c1OCC(=O)O	?	5.3µM*	?	10µM*	7.1µM*	/	67*
Cc1ccc2c(/C=C/c3ccc(N(C)C)cc3)ccnc2c1	-10%	/	/	/	/	/	/
COc1ccc(/C=N/NC(=O)c2[nH]c3ccc(Cl)cc3c2-c2ccccc2)c(C(=O)O)c1OC	?	-4%	-14%	-7%	-18%	/	38*
COc1ccc(C(=O)O/N=C(/c2ccccc2)c2ccncc2)cc1	-15%	12%	-7%	-9%	4%	-9%	/
NC(=O)c1ccc[n+]([C@@H]2O[C@H](COP(=O)([O-])OP(=O)(O)OC[C@H]3O[C@@H](n4cnc5c(N)ncnc54)[C@H](O)[C@@H]3O)[C@@H](O)[C@H]2O)c1	/	-1%[21 µM]	/	/	/	/	/
c1ccc2c(c1)-c1cccc3cncc-2c13	?	/	7%	/	-14%	/	?
COc1cc(/C=C2\SC(=S)N(NC(=O)c3ccccc3OC)C2=O)ccc1O	?	-16%	-23%	?	18%	/	?
CCOc1cc(-c2ccc3c(c2)OCO3)cc(=[O+]CC)c2c(C)oc(C)c12	45µM*	/	/	/	/	/	?
CCCCCCC(O)C/C=C\CCCCCCCC(=O)O (stereo unspecified)	/	/	/	/	3%	/	/
Cc1[nH]c2ccccc2c1C(=O)C(C)OC(=O)c1ccc([N+](=O)[O-])o1 (stereo unspecified)	?	-1%	-2%	-7%	6%	-8%	19*
c1ccc2c(NCCc3c[nH]c4ccccc34)c3ccccc3nc2c1	?	?	i	6%	9%	/	21*
Cc1ccccc1/C=N/Nc1nc2ccccc2c(=O)n1O	40µM*	0%	0%	-8%	10%	-7%	43*
C[N+](C)(C)CC(O)CC(=O)[O-] (stereo unspecified)	/	-1%	/	/	/	/	/
O=C(Cc1ccccc1)NC(c1ccco1)c1cc(Cl)c2cccnc2c1O (stereo unspecified)	/	/	/	/	/	/	30*
COc1cc(N=C2C(=O)N3c4c(cccc42)C(C)=CC3(C)C)cc(OC)c1	32%	0%	i	-1%	8%	-8%	/
Cc1ccc(/C=C/C(=O)c2cc(Br)ccc2OC(=O)c2ccco2)cc1	-15%	-9%	8%	-15%	-10%	-6%	/
COc1ccc(-c2cn3c(n2)sc2cc(C(=O)NCCCN4CCCCC4)ccc23)cc1	-19%	/	i	1%	1%	/	67*
COCCCNC(=O)c1cccn2c(=O)c3cc4ccccc4cc3nc12	?	?	-10%	1%	0%	-1%	?
O=C1C=C[C@@H](O)[C@H]2[C@@H]3C(=O)N(C4CCCCC4)C(=O)[C@@H]3CC[C@H]12	/	12%[12.4 µM]	/	-1%[12.4 µM]	/	0%[11.5 µM]	/
COc1cc(/C=C2\SC(=S)N(NC(=O)c3ccc(O)c(OC)c3)C2=O)ccc1O	?	1%	-19%	-14%	28%	/	43*
O=C(Nc1ccc(S(=O)(=O)Nc2ncccn2)cc1)c1ccc(S(=O)(=O)N2CCCC2)cc1	-5%	2%	-1%	0%	-7%	10%	/
SMILES	FEN1 inh-1	APE1 inh	PGK inhibitor	BLM inh	GLS inh	RECQ1 inh	FEN1 inh-2
Cc1ccc(C)n1-c1cccc(C(=O)O)c1	/	1.8µM*	/	?	/	?	21*
Cc1cccc(N2CCN(C(=O)c3c(C)oc4ncnc(N5CCCCC5)c34)CC2)c1C	9%	/	2%	-3%	-21%	/	/
CC(C)(C)n1ncc2c(=O)n(Cc3ccc(F)c(F)c3F)cnc21	-1%	4%	/	/	/	/	/
O=C(OCc1nnc(-c2ccccc2)o1)c1ccc([N+](=O)[O-])s1	?	?	-16%	/	1%	/	4.8*
CC1(C)CN(c2ccc(Br)cc2Br)C1=O	7%	1%	1%	1%	15%	i	/
O=C(Nc1ccc2nc(-c3ccc4nc[nH]c4c3)[nH]c2c1)c1cccs1	45µM*	?	i	?	-1%	-12%	?
O=[N+]([O-])c1ccc(/C=N/Nc2nc(N3CCCCCC3)nc(N3CCCCCC3)n2)o1	35µM*	8%	-6%	-18%	-5%	0%	38*
COc1ccc(/C=C2/SC(=S)N(c3ccc(S(=O)(=O)Nc4nccs4)cc3)C2=O)cc1	50µM*	-3%	-2%	-28%	-1%	?	60*
COCCn1c(N)c(S(=O)(=O)c2cccs2)c2nc3ccccc3nc21	11%	0%	-8%	?	-6%	-13%	/
CN(C)c1ccc(/C=C/c2c3c(nc4ccccc24)CCCC3)cc1	-4%	/	/	/	/	/	/
Cc1ccc(-n2c(Cc3cccn3C)nnc2SCC(N)=O)cc1	7%	0%	-11%	0%	-7%	i	/
CC(=O)Nc1sc2c(c1-c1nc3ccccc3s1)CCNC2	/	/	/	/	/	/	3.4*
CCNc1nc(NCC)n2c(SCC(=O)Nc3cc(Cl)ccc3OC)nnc2n1	6%	?	-13%	/	-2%	/	/
OCCCNc1c2ccccc2nc2ccccc12	22µM*	17µM*	i	131%	-5%	/	21*
COc1ccc(-n2c(=O)c3sc4ccccc4c3n(CC(=O)Nc3ccccc3F)c2=O)cc1	-3%	/	3%	-1%	13%	/	/
N#Cc1ccc(/C=C2\C=Cc3ccccc32)cc1	12%	/	/	/	/	/	/
COc1ccc(-c2cn3c(n2)sc2cc(C(=O)NCCCN4CCCCCC4)ccc23)cc1	-4%	/	4%	1%	4%	/	38*
